# ± gives the standard deviation of the averaged measurements. Whole data set: some 33,000 sequences, median “E-score (dimensionless, -0.5 to 0.5)” near -0.049, cut for the highest 2% near 0.37. The sample holds the highest values, similar sequences and a random draw of the others, so the mix is not that of the screen.
# System: T1, PmTbr T-box DNA-binding domain (GST fusion)
# T1 sequence: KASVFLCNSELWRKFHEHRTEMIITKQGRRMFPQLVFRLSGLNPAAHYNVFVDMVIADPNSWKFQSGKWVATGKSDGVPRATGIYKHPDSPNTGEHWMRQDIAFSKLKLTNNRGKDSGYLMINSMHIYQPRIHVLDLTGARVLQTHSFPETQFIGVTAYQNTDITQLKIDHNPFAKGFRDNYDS
# Assay: PBM E-score of 8-mer (E-score (dimensionless, -0.5 to 0.5)); Tbr is Tbrain of the sea star Patiria miniata (Pm) or the sea urchin Strongylocentrotus purpuratus (Sp); higher = stronger binding preference
# Conditions: the construct has about 5 more residues each side
# Experimental: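 Universal protein-binding microarray (Agilent AMADID 016060, 60-bp probes with a 35-bp variable region) incubated with 200 nM GST-fused Patiria miniata Tbr T-box DNA-binding domain (residues 272-466) in PBS pH 7.5. Scored for every ungapped 8-mer (given with its reverse complement) by the Universal PBM Analysis Suite as E-score (modified Wilcoxon-Mann-Whitney enrichment, range -0.5 to 0.5; >0.45 counts as bound) and Z-score of median probe intensity. Two replicate arrays (datasets 1 and 2).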
# 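Further: 200 nM protein in PBS on universal arrays averaged over duplicate arrays.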
row,Sequence,PBM E-score of 8-mer
1,AACCTGCC,-0.0169 ± 0.035
2,AGGTTGTG,0.16 ± 0.052
3,AGGCGAGC,-0.25 ± 0.068
4,AGTATAAT,-0.0999 ± 0.092
5,CAGTTTAA,-0.0321 ± 0.037
6,GTCTTCAA,-0.0747 ± 0.03
7,AAGAGGTC,-0.101 ± 0.02
8,CATCACAG,0.109 ± 0.038
9,ATAGCTAG,-0.0742 ± 0.12
10,AACTCTCG,-0.128 ± 0.018
11,ACGGTGCG,0.309 ± 0.042
12,ACTGCAGT,0.185 ± 0.034
13,CTCGCGAC,0.326 ± 0.0051
14,ATCCTGCC,-0.0684 ± 0.0044
15,CCAAGGGA,0.0414 ± 0.029
16,ATGGGCCA,-0.105 ± 0.04
17,ACTGTGAC,0.239 ± 0.026
18,CGGGCCCG,0.108 ± 0.013
19,AAGTGACC,0.185 ± 0.041
20,TCCCCAGA,-0.207 ± 0.12
21,TGCTAACA,0.369 ± 0.041
22,AGATGGAC,-0.281 ± 0.02
23,GCTGACAA,0.2795 ± 0.00061
24,CCACCACC,0.107 ± 0.044
25,CGTCCCAG,-0.151 ± 0.0033

row,Sequence,PBM E-score of 8-mer
1,ATCGCACC,0.4642 ± 0.0032
2,AGTGACCA,0.0489 ± 0.11
3,GCCCAACA,0.0617 ± 0.0082
4,ATGGTGCC,0.193 ± 0.051
5,AGTTCGCG,0.221 ± 0.038
6,GACCTTAA,-0.136 ± 0.0073
7,CGATTCAC,0.143 ± 0.0046
8,CCCCTCCG,0.137 ± 0.019
9,CACACAGG,0.119 ± 0.044
10,TCGCACCA,0.44 ± 0.0079
11,AGGTCTGG,0.0461 ± 0.012
12,GCACCTAC,0.382 ± 0.0042
13,AGGCCCTC,-0.448 ± 0.0054
14,GCATTGCA,-0.0859 ± 0.03
15,AATGGACA,0.0325 ± 0.009
16,CGCGACAC,0.375 ± 0.02
17,ACAATCTA,-0.0816 ± 0.0069
18,ACACATTA,0.264 ± 0.008
19,ACACATAT,0.386 ± 0.0052
20,AGATAGCT,-0.0197 ± 0.1
21,ATACCTGC,0.0129 ± 0.047
22,AAACCTAG,0.113 ± 0.032
23,CAGCATTA,-0.0723 ± 0.024
24,CGTTGACC,0.0227 ± 0.075
25,CGGTTAGA,-0.182 ± 0.026

row,Sequence,PBM E-score of 8-mer
1,CAAATGTC,0.0249 ± 0.12
2,ATGGTGTG,0.383 ± 0.0049
3,ACACCACG,0.3698 ± 0.0022
4,AGGTGTGC,0.44 ± 0.0051
5,GACATCGA,-0.0159 ± 0.0023
6,ACCTCACA,0.423 ± 0.0099
7,CATCTATC,-0.196 ± 0.023
8,AAAGTGTA,0.147 ± 0.057
9,CTTGACAA,0.328 ± 0.0034
10,ACGTGCCA,0.367 ± 0.031
11,TCGACACA,0.319 ± 0.016
12,AGACACCT,0.4559 ± 0.0013
13,AAGGTGGA,-0.0394 ± 0.074
14,CACCCATC,0.201 ± 0.011
15,ATAAACGG,-0.131 ± 0.087
16,CTAGTAGA,-0.0181 ± 0.012
17,CTCGCATC,0.176 ± 0.033
18,GGGCCAAA,-0.228 ± 0.029
19,GTGCGAAA,0.4814 ± 0.0014
20,GCGTGACA,0.365 ± 0.0062
21,ACATTACC,-0.144 ± 0.023
22,CTTGTCAC,0.405 ± 0.015
23,CGAGGGCA,-0.019 ± 0.015
24,CACACCGG,0.135 ± 0.057
25,TTAGTAAA,-0.0101 ± 0.081

row,Sequence,PBM E-score of 8-mer
1,AACGCCTT,0.3747 ± 0.00064
2,AACTGAGT,-0.0725 ± 0.037
3,GAGTGTTA,0.385 ± 0.012
4,AAGGACTT,-0.228 ± 0.067
5,ACTCACCG,-0.0077 ± 0.1
6,ACTGGCAC,0.264 ± 0.015
7,TCTTCACA,0.377 ± 0.015
8,CGTCACCC,0.373 ± 0.021
9,AGAGTACC,-0.132 ± 0.064
10,GATGACAA,0.202 ± 0.017
11,ATAGTGTC,0.335 ± 0.011
12,CAGGCGTA,-0.0498 ± 0.043
13,CAACCGTG,0.216 ± 0.013
14,AGTTGTGG,0.122 ± 0.039
15,GGAGAGGA,-0.1 ± 0.0036
16,GCACCTAA,0.373 ± 0.016
17,AGAAGGGA,-0.301 ± 0.082
18,GGGGGTTA,-0.158 ± 0.1
19,ATCACCCA,0.276 ± 0.021
20,CTTTGCTC,-0.0392 ± 0.02
21,TCGCTTCA,0.177 ± 0.02
22,GAGTTACA,0.0401 ± 0.024
23,AACTTAAT,-0.0144 ± 0.063
24,AAGAGTGT,0.289 ± 0.055
25,CGTCACCA,0.27 ± 0.054

row,Sequence,PBM E-score of 8-mer
1,CCTTCCAC,0.0992 ± 0.017
2,AGCGAACA,0.0494 ± 0.02
3,CAAGAGTG,0.154 ± 0.047
4,CCTTTCGA,-0.06 ± 0.02
5,TGTGAGAA,0.43 ± 0.0057
6,GCCACCCA,0.0536 ± 0.024
7,ATCTCACC,0.409 ± 0.0061
8,GTGAGAAC,0.44 ± 0.0046
9,AGCCGACA,0.165 ± 0.007
10,ACGTGTTG,0.3744 ± 0.0004
11,ATTAGCAA,0.12 ± 0.092
12,GGCGACCC,-0.0415 ± 0.017
13,GCTGTGAA,0.3817 ± 0.0019
14,AACCTTAC,-0.000525 ± 0.043
15,ACATTTGA,0.038 ± 0.044
16,AGATGTTG,0.0167 ± 0.014
17,AATGCGAT,0.024 ± 0.0098
18,CTCGACAG,0.244 ± 0.018
19,ACTCACAG,0.314 ± 0.043
20,TATGATGA,-0.156 ± 0.037
21,TACTTAGA,0.0947 ± 0.0054
22,ATGCCCAC,-0.186 ± 0.051
23,CGTGCTAG,0.287 ± 0.027
24,CGCACAAA,0.00904 ± 0.0019
25,ACCCCCTC,-0.00817 ± 0.062

row,Sequence,PBM E-score of 8-mer
1,AAACCTTG,-0.132 ± 0.0072
2,CACACTTC,0.445 ± 0.005
3,CGACGGGA,-0.129 ± 0.036
4,TACCTTGA,0.00793 ± 0.011
5,AAGTGTGT,0.34 ± 0.03
6,AGGGTGAC,0.326 ± 0.031
7,AGTGTTAG,0.407 ± 0.014
8,TCGAAGCA,-0.141 ± 0.0046
9,GGCTCACA,0.0846 ± 0.0034
10,AAAGACTC,-0.156 ± 0.018
11,AGGACCGG,-0.31 ± 0.028
12,GGGTGATA,0.368 ± 0.0085
13,AGTTGTCA,0.4064 ± 0.0017
14,AAGGCGAT,0.0522 ± 0.036
15,ACCCTTGC,0.0156 ± 0.051
16,AGGTTCTC,0.0874 ± 0.028
17,CACACACC,0.428 ± 0.021
18,AGTTCGCA,0.378 ± 0.0033
19,ACACTTTC,0.408 ± 0.0072
20,AACAGGTG,0.4042 ± 0.00081
21,AGCTCCCA,-0.308 ± 0.076
22,AATTCGCG,0.303 ± 0.035
23,CGGTGCCA,0.195 ± 0.0034
24,ACTTGTTA,0.372 ± 0.044
25,CCTGTGAA,0.306 ± 0.0045

row,Sequence,PBM E-score of 8-mer
1,CTGGGCCA,-0.217 ± 0.042
2,ATGTGCGC,0.138 ± 0.0009
3,AATCACAA,0.199 ± 0.0027
4,CAGTGGAG,-0.068 ± 0.012
5,ACGTGAGA,0.349 ± 0.0086
6,GGTCGAGA,-0.252 ± 0.058
7,CCACCCCC,0.00912 ± 0.024
8,GTAGGTAA,-0.141 ± 0.024
9,CGTGCGCA,0.0827 ± 0.019
10,CCGCTAAC,0.169 ± 0.038
11,GACCCTTA,-0.0822 ± 0.0071
12,AAACACCG,0.143 ± 0.013
13,ACTTCACG,0.262 ± 0.038
14,CCGACATC,-0.0298 ± 0.027
15,ACGTGTTC,0.2198 ± 0.001
16,ACACCACA,0.377 ± 0.008
17,GGTGACAC,0.4691 ± 0.0035
18,ACTCTTAG,-0.0903 ± 0.065
19,CCACCTGC,0.299 ± 0.02
20,GTGTTAAA,0.429 ± 0.021
21,AGCAGCGA,-0.0709 ± 0.041
22,ACCACCTA,0.205 ± 0.0085
23,GCTAAGGA,-0.08306 ± 0.00035
24,GCGCAGGA,-0.0924 ± 0.067

# Reference: the supplement of paper PMC4166925
